Laboratory results reported in PubChem BioAssay.
Where “and” joins values, the source holds several entries; their conditions need not be identical. Equal values may be shown once. Records with an inconclusive call do not appear. Calls of active or inactive are those of the source. Unless noted, the limit is not given here; nearly all actives have AC50 up to about 26 µM.

Assays:
[1] = viability loss in pontine glioma line – cell-based, SU-DIPG-XVII, MIPE5.0, CellTiter-Glo, qHTS, dose response (AID 1347060); settings: CellTiter-Glo ATP luminescence;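 as to AC50: cells exposed to compound for 48 hours before viability readout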
[2] = viability loss in pontine glioma line – cell-based, SU-DIPG-XIII, MIPE4.0, CellTiter-Glo, qHTS, dose response (AID 1347061; cut-off not given, nearly all actives have AC50 up to about 37 µM;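 also: cells exposed to compound for 48 hours before readout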); settings: CellTiter-Glo ATP luminescence
[3] = viability loss in pontine glioma line – cell-based, JHH-DIPG-1, MIPE4.0, CellTiter-Glo, qHTS, dose response (AID 1347062; cut-off not given, nearly all actives have AC50 up to about 27 µM;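 as to AC50: cells exposed to compound for two days before readout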); settings: JHH-DIPG-1 viability, CellTiter-Glo ATP luminescence
[4] = viability loss in pontine glioma line – cell-based, SU-DIPG-IV, MIPE4.0, CellTiter-Glo, qHTS, dose response (AID 1347063; cut-off not given, nearly all actives have AC50 up to about 30 µM;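 also: compound exposure lasted 48 hours before the viability readout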); settings: CellTiter-Glo ATP luminescence
[5] = viability loss in pontine glioma line – cell-based, SU-DIPG-XIII, MIPE5.0, CellTiter-Glo, qHTS, dose response (AID 1347064; cut-off not given, nearly all actives have AC50 up to about 23 µM;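 as to AC50: cells exposed to compound for 48 hours before the viability read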); settings: CellTiter-Glo ATP luminescence
[6] = viability loss in pontine glioma line – cell-based, SU-DIPG-XXV, MIPE5.0, CellTiter-Glo, qHTS, dose response (AID 1347065); settings: CellTiter-Glo ATP luminescence;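 also: cells exposed to compound for 48 hours before ATP readout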
[7] = growth inhibition of DIPG cells – cell-based, MIPE4.0 library, CellTiter-Glo luminescence, qHTS (AID 1347066; cut-off not given, nearly all actives have AC50 up to about 30 µM;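 also: cells exposed to compound for 48 hours before readout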); settings: SU-DIPG-VI viability, CellTiter-Glo ATP luminescence
[8] = JHH-DIPG-1 glioma cell viability, MIPE5.0 library, CellTiter-Glo luminescence, qHTS (AID 1347067); settings: JHH-DIPG-1 glioma viability, CellTiter-Glo ATP luminescence;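 also: cells exposed to compound for 48 hours before readout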
[9] = growth inhibition of DIPG cells – cell-based, MIPE5.0 library, qHTS (AID 1347068; cut-off not given, nearly all actives have IC50 up to about 30 µM;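 as to IC50: cells exposed to compound for 48 hours before viability readout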); settings: SU-DIPG-XXV viability
[10] = viability loss with induced miR-34 in A549 – imaging, A549 dox-inducible miR-34, nuclei and caspase counts, primary screen (AID 1347080;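 active = compounds whose cell count with miR-34 switched on is under 0.7 times the count with it off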); settings: A549 miR-34 inducible, Hoechst nuclei count, 48 h
[11] = compounds altering HSF1 focus formation in cells – imaging, Selleck Cancer Library (AID 1347162; in the data active = plate-normalised HSF1 focus index below about 0.46); settings: human cells, HSF1 nuclear foci imaging, at 10 µM; SSMD: measured here: HSF1 foci SSMD mean; cell count: measured here: cell number; plate-normalised HSF1 focus index: stronger effect = lower value
[12] = MELAS cybrid and Rieske KO viability enhancers – cell-based, MELAS cybrids, Rieske KO mouse fibroblasts, CellTiter-Glo, primary screen (AID 1508586;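 active = mean z-score across replicates of 1.96 or higher in either the MELAS or the Rieske mutant cell line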;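 also: z relative to plate mean and SD of compound and empty wells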); settings: low glucose

CCC(C(=O)O)C1CCC(C)C(C(C)C(O)C(C)C(=O)C(CC)C2OC3(C=CC(O)[C@@]4(CC[C@](C)(C5CC[C@@](O)(CC)C(C)O5)O4)O3)C(C)CC2C)O1 (stereo not given in full)
active: AC50 [1] 2350 nM | AC50 [2] 935 nM | AC50 [3] 3320 nM | AC50 [4] 1660 nM | AC50 [5] 3320 nM | AC50 [6] 833 nM | AC50 [7] 1870 nM | AC50 [8] 934 nM | IC50 [9] 2350 nM

OCCCNc1cc(-c2ccnc(Nc3cccc(Cl)c3)n2)ccn1
active: AC50 [1] 132 nM | AC50 [2] 148 nM | AC50 [3] 148 nM | AC50 [4] 52.6 nM | AC50 [5] 83.3 nM | AC50 [6] 132 nM | AC50 [8] 118 nM | IC50 [9] 148 nM
inactive: outcome [7]

Cc1cnc(Nc2ccc(CN3CCOCC3)cc2)nc1Nc1cccc(S(=O)(=O)NC(C)(C)C)c1
active: AC50 [1] 4170 nM | AC50 [2] 10500 nM | AC50 [3] 11800 nM | AC50 [4] 11800 nM | AC50 [5] 3320 nM | AC50 [6] 3320 nM | AC50 [7] 8330 nM | AC50 [8] 5900 nM | IC50 [9] 3720 nM

COc1cc2nc(N3CCCN(C)CC3)nc(NC3CCN(Cc4ccccc4)CC3)c2cc1OC
inactive: fold change ([10]; stronger effect = lower value, cell number ratio, induced over uninduced) 0.884 and 1.04 and 1.01 | plate-normalised HSF1 focus index [11] 1.1 | z-score ([12]; MELAS cybrid survival, CellTiter-Glo 48 h, stronger effect = higher value) -0.436
1.51 and 1.3 and 0.404: fold change ([10]; measured here: relative caspase fold change +Dox/-Dox)
1.64: SSMD [11]
active: AC50 [1] 10500 nM | AC50 [2] 26400 nM | AC50 [3] 7430 nM | AC50 [4] 10500 nM | AC50 [5] 13200 nM | AC50 [6] 10500 nM | AC50 [7] 9350 nM | AC50 [8] 13200 nM | IC50 [9] 11800 nM
-1.67: z-score ([12]; Rieske KO mouse fibroblast survival, CellTiter-Glo 72 h)
760 and 4890 and 2300: cell count ([10]; measured here: total cells without miR-34 induction)
6820: cell count [11]
672 and 5080 and 2320: cell count ([10]; measured here: total cells with miR-34 induction, stronger effect = lower value)

COc1cc2c(Oc3ccc(-c4cnc(Nc5ccc(F)cc5)n(C)c4=O)cc3F)ccnc2cc1OCCCN1CCOCC1
active: AC50 [1] 3320 nM | AC50 [2] 14800 nM | AC50 [3] 18700 nM | AC50 [4] 16600 nM | AC50 [5] 3720 nM | AC50 [6] 2090 nM | AC50 [7] 9350 nM | AC50 [8] 9340 nM | IC50 [9] 6610 nM

CC1=C(CO)C(=O)O[C@@H]([C@@H](C)[C@H]2CC[C@H]3[C@@H]4C[C@H]5O[C@]56[C@@H](O)C=CC(=O)[C@]6(C)[C@H]4CC[C@]23C)C1
active: AC50 [1] 1480 nM | AC50 [2] 1870 nM | AC50 [3] 1180 nM | AC50 [4] 332 nM | AC50 [5] 1050 nM | AC50 [6] 1480 nM | AC50 [7] 743 nM | AC50 [8] 1320 nM | IC50 [9] 2350 nM

CCOC(=O)/C=C/[C@H](C[C@@H]1CCNC1=O)NC(=O)[C@@H](CC(=O)[C@@H](NC(=O)c1cc(C)on1)C(C)C)Cc1ccc(F)cc1
inactive: outcome [1] | outcome [2] | outcome [3] | outcome [4] | outcome [5] | outcome [6] | outcome [7] | outcome [8] | outcome [9]

O=C1NC(=O)/C(=C/c2ccc3nccc(-c4ccncc4)c3c2)S1
active: AC50 [1] 1180 nM | AC50 [2] 743 nM | AC50 [3] 1050 nM | AC50 [4] 83.3 nM | AC50 [5] 1480 nM | AC50 [6] 468 nM | AC50 [7] 264 nM | AC50 [8] 1480 nM | IC50 [9] 1320 nM

O=c1c(-c2ccc(O)cc2)coc2cc(O[C@@H]3O[C@H](CO)[C@@H](O)[C@H](O)[C@H]3O)ccc12
inactive: outcome [1] | outcome [2] | outcome [3] | outcome [4] | outcome [5] | outcome [6] | outcome [7] | outcome [8] | outcome [9]

C=C(C)[C@@H]1CC[C@]2(C)CC[C@]3(C)[C@H](CC[C@@H]4[C@@]5(C)CC[C@H](O)C(C)(C)[C@@H]5CC[C@]43C)[C@@H]12
inactive: outcome [1] | outcome [2] | outcome [3] | outcome [4] | outcome [5] | outcome [6] | outcome [7] | outcome [8] | outcome [9]

CN1CCN(Cc2ccc(NC(=O)Nc3ccc(Oc4cc(NC(=O)C5CC5)ncn4)cc3)cc2C(F)(F)F)CC1
active: AC50 [1] 468 nM | AC50 [2] 5900 nM | AC50 [3] 118 nM | AC50 [4] 235 nM | AC50 [5] 525 nM | AC50 [6] 417 nM | AC50 [7] 2960 nM | AC50 [8] 372 nM | IC50 [9] 417 nM

COC(=O)C[C@](O)(CCCC(C)(C)O)C(=O)O[C@@H]1C(OC)=CC23CCCN2CCc2cc4c(cc2[C@H]13)OCO4 (stereo not given in full)
active: AC50 [1] 66.1 nM | AC50 [5] 118 nM | AC50 [6] 93.4 nM | AC50 [8] 332 nM
inactive: outcome [2] | outcome [3] | outcome [4] | outcome [7] | outcome [9]

COc1cc(CCc2cc(NC(=O)c3ccc(N4C[C@@H](C)N[C@@H](C)C4)cc3)n[nH]2)cc(OC)c1
active: AC50 [1] 417 nM | AC50 [2] 8330 nM | AC50 [3] 18700 nM | AC50 [4] 16600 nM | AC50 [5] 235 nM | AC50 [6] 263 nM | AC50 [7] 23500 nM | AC50 [8] 13200 nM | IC50 [9] 8330 nM

Cc1c(CN2CCN(C(=O)[C@H](C)O)CC2)sc2c(N3CCOCC3)nc(-c3cnc(N)nc3)nc12
active: AC50 [1] 590 nM | AC50 [2] 1870 nM | AC50 [3] 1870 nM | AC50 [4] 41.8 nM | AC50 [5] 590 nM | AC50 [6] 209 nM | AC50 [7] 935 nM | AC50 [8] 372 nM | IC50 [9] 934 nM
